Source: paper PMC5540273 (PLoS ONE, 2017)
Values joined by “and” are separate entries in the source; they are usually repeats but may differ in a detail not shown here. Equal entries are not always repeated. Where two headings read alike, the source gives them in different places.

Key:
GRK7 = conditions: concentration: 1 μM, replicates: in singlicate; n = 1
GSK3A = conditions: n = 1
GSK3B = conditions: n = 1
HASPIN = system: T1, HASPIN; conditions: concentration: 1 μM, replicates: in singlicate; n = 1
T1 construct: gene GSG2

HCK = conditions: concentration: 1 μM, replicates: in singlicate; n = 1
HIPK1 = conditions: concentration: 1 μM, replicates: in singlicate; n = 1
HIPK2 = conditions: concentration: 1 μM, replicates: in singlicate; n = 1
HIPK3 = conditions: n = 1
HIPK4 = conditions: n = 1
HPK1 = conditions: n = 1
[1] = concentration: 1 μM, replicates: in singlicate
[2] = concentration: 1 μM,replicates: in singlicate, 1 µM
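Further: KINOMEscan kinase panel screen.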

Compound: COC(=O)c1c(-c2ccccc2)c2cc(OC)ccc2c(=O)n1Cc1ccccc1
- %Inh (GRK7): 24%
- %Inh (GSK3A; [1]): 14%
- %Inh (GSK3B; [1]): 18%
- %Inh (HASPIN): 3%
- %Inh (HCK): 22%
- %Inh (HIPK1): 7%
- %Inh (HIPK2): 11%
- %Inh (HIPK3; [1]): 3%
- %Inh (HIPK4; [1]): 0%
- %Inh (HPK1; [1]): 0%

Compound: CSc1nn2c(=O)cc(N3CCOCC3)nc2n1Cc1cccc(C(F)(F)F)c1C [GSK2363608]
- %Inh (GRK7): 0%
- %Inh (GSK3A; [2]): 26% and 9%
- %Inh (GSK3B; [2]): 12% and 25%
- %Inh (HASPIN): 0%
- %Inh (HCK): 0%
- %Inh (HIPK1): 0%
- %Inh (HIPK2): 0%
- %Inh (HIPK3; [2]): 11% and 15%
- %Inh (HIPK4; [2]): 0% and 18%
- %Inh (HPK1; [2]): 24% and 36%

Compound: CN(C)CCN(C)C(=O)c1cc(-c2ccncc2)c(-c2ccc(Cl)c(O)c2)o1.Cl.Cl [SB-710397]
- %Inh (GRK7): 0%
- %Inh (GSK3A; [1]): 0%
- %Inh (GSK3B; [1]): 14%
- %Inh (HASPIN): 53%
- %Inh (HCK): 14%
- %Inh (HIPK1): 0%
- %Inh (HIPK2): 0%
- %Inh (HIPK3; [1]): 16%
- %Inh (HIPK4; [1]): 0%
- %Inh (HPK1; [1]): 46%

Compound: O=C1NC(=O)C(N2CCc3ccccc32)=C1c1ccccc1Cl [SB-373598]
- %Inh (GRK7): 0%
- %Inh (GSK3A; [1]): 4%
- %Inh (GSK3B; 1 µM): 27%
- %Inh (HASPIN): 100%
- %Inh (HCK): 0%
- %Inh (HIPK1): 30%
- %Inh (HIPK2): 24%
- %Inh (HIPK3; [1]): 13%
- %Inh (HIPK4; [1]): 12%
- %Inh (HPK1; [1]): 0%

Compound: Cc1cc(-c2ccc3c(c2)CC[C@@H](N[C@@H](C)c2ccccc2)C3)cnc1N.Cl [GW412617]
- %Inh (GRK7): 0%
- %Inh (GSK3A; [1]): 0%
- %Inh (GSK3B; [1]): 6%
- %Inh (HASPIN): 0%
- %Inh (HCK): 0%
- %Inh (HIPK1): 0%
- %Inh (HIPK2): 6%
- %Inh (HIPK3; [1]): 12%
- %Inh (HIPK4; [1]): 6%
- %Inh (HPK1; [1]): 55%

Compound: COc1ccc(Nc2nccc(-c3cccc(NC(=O)c4cc5cc(F)ccc5[nH]4)c3)n2)cc1 [GSK1229782]
- %Inh (GRK7): 0%
- %Inh (GSK3A; [1]): 31%
- %Inh (GSK3B; [1]): 0%
- %Inh (HASPIN): 39%
- %Inh (HCK): 0%
- %Inh (HIPK1): 0%
- %Inh (HIPK2): 46%
- %Inh (HIPK3; [1]): 0%
- %Inh (HIPK4; [1]): 36%
- %Inh (HPK1; [1]): 65%

Compound: Cc1ccc(NC(=O)Nc2cc(C(C)(C)C)nn2-c2ccccc2)cc1 [GSK1014915]
- %Inh (GRK7): 0%
- %Inh (GSK3A; [1]): 0%
- %Inh (GSK3B; [1]): 13%
- %Inh (HASPIN): 0%
- %Inh (HCK): 0%
- %Inh (HIPK1): 0%
- %Inh (HIPK2): 0%
- %Inh (HIPK3; [1]): 13%
- %Inh (HIPK4; [1]): 0%
- %Inh (HPK1; [1]): 25%

Compound: Clc1cc(Cl)cc(Nc2ccnc(Nc3cc(Cl)cc(Cl)c3)n2)c1 [GSK175726]
- %Inh (GRK7): 0%
- %Inh (GSK3A; [1]): 30%
- %Inh (GSK3B; [1]): 0%
- %Inh (HASPIN): 0%
- %Inh (HCK): 10%
- %Inh (HIPK1): 32%
- %Inh (HIPK2): 1%
- %Inh (HIPK3; [1]): 7%
- %Inh (HIPK4; [1]): 0%
- %Inh (HPK1; [1]): 38%

Compound: COc1ccc2nc(-c3cccc(C)n3)nc(Nc3ccncc3)c2c1 [GSK204919]
- %Inh (GRK7): 0%
- %Inh (GSK3A; [1]): 0%
- %Inh (GSK3B; [1]): 19%
- %Inh (HASPIN): 15%
- %Inh (HCK): 0%
- %Inh (HIPK1): 0%
- %Inh (HIPK2): 0%
- %Inh (HIPK3; [1]): 11%
- %Inh (HIPK4; [1]): 0%
- %Inh (HPK1; [1]): 28%
